High-throughput results as filed in PubChem BioAssay.
CSC inhib: cancer stem cell inhibition; cancer stem cell-like cells viability, luminescence; inhibition, % at 7.5 µM; actives 1.1% (n = 300,000); in the data active = inhibition above about 75%; tested in HMLE shEcad cells
Mdm2 MdmX PPI: human Mdm2/MdmX binding inhibition. inhibition, % at 8 µM. SaOS-2 split-luciferase Mdm2/MdmX complementation, luminescence. actives 3% (n = 330,000). AID 485346. O15151+Q00987;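 active = inhibition of at least 50% at 8 µM in the primary screen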
Target sequence (O15151 whole entry, looked up): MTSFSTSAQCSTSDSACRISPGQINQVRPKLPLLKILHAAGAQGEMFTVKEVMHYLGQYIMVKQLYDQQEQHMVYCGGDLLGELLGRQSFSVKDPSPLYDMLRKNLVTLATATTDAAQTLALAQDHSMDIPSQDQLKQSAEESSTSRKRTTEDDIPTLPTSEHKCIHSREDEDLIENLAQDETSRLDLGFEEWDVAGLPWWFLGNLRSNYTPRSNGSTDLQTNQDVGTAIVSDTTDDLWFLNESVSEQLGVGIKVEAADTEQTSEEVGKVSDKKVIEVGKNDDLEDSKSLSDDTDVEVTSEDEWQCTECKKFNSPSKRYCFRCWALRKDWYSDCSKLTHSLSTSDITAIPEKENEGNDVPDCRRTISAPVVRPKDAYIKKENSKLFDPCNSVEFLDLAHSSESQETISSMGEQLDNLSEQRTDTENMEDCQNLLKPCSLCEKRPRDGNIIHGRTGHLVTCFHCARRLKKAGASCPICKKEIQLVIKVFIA
Target sequence (Q00987 whole entry, looked up): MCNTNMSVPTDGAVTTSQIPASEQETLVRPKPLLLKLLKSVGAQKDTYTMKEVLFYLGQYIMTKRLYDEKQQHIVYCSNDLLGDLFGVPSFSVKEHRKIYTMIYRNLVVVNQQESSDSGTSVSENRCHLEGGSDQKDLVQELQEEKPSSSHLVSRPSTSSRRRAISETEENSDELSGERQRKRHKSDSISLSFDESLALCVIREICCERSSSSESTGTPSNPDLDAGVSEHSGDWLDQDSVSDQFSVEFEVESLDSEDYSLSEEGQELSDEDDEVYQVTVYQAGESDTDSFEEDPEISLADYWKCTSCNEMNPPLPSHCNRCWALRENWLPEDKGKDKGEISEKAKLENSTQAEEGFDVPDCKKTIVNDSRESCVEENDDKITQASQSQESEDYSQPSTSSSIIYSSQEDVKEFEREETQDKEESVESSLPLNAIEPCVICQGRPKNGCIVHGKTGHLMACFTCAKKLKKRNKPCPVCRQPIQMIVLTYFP
Jurkat NFkB inh: inhibitors of the PMA/ionomycin-induced NF-kB reporter in Jurkat cells; PMA/ionomycin-induced NF-kB luciferase reporter, luminescence; inhibition, % at 4 µM; actives 0.53% (n = 330,000); in the data active = inhibition above about 50%
Beta cell apopt: blocks beta cell apoptosis. protection from apoptosis, % (test concentration not listed). INS-1E cytokine-induced death, ATP luminescence, 48 h; percent of positive-control rescue, neutral wells zero. actives 0.8% (n = 300,000);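 active = Every replicate reaches about 75%, or at least half do and their mean reaches it too, limit read from the data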;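 note: higher means more ATP so stronger rescue from cytokine killing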
697 NFkB inh: lowers PMA/ionomycin-induced NF-kB signal in 697 B cells; 697 B-cell NF-kB luciferase reporter, 16 h; inhibition, % at 4 µM; actives 0.33% (n = 330,000); in the data active = inhibition above about 35%
Gli-Sufu antag: Gli-Sufu pathway antagonism; Sufu-KO-LIGHT fibroblasts, Gli luciferase reporter luminescence; actives 0.74% (n = 340,000); inhibition, % at 5 µM;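 active = inhibition above about 55%, limit read from the data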
Hits are given with their value; n = inactive; u = inconclusive; x = no result given. Hits are enriched below; roughly 4.5% of the tested compounds scored in any of these assays.

SMILES	CSC inhib	Mdm2 MdmX PPI	Jurkat NFkB inh	Beta cell apopt	697 NFkB inh	Gli-Sufu antag
CCOC(=O)/C(=N\Nc1ccc(OC)cc1)c1csc(Nc2ccccc2)n1	104	n	n	n	n	n
Cc1cc(=O)[nH]c(N/N=C/c2ccccc2Cl)n1	n	n	n	n	n	n
OCCN(CCO)CC(O)COc1ccc(C23CC4CC(CC(C4)C2)C3)cc1 (centres undefined)	78	x	x	n	x	n
Clc1ccccc1Nc1nnc(-c2ccncc2)s1	n	n	n	75	n	n
O=C(COc1ccc2ccc(=O)oc2c1)Nc1cccc(S(=O)(=O)N2CCCCC2)c1	n	n	n	n	n	n
CCOC(=O)c1c(NC(NC(=O)C(C)C)C(Cl)(Cl)Cl)sc2c1CCC2 (centres undefined)	101	n	n	n	n	n
CC[C@@H]1CC=C[C@H]2[C@H]1C(=O)N(Cc1ccccc1)[C@H]2c1ccc(OC)c(Cl)c1	77	n	n	n	n	n
CC1=NN(c2ccccc2)C(=O)/C1=C/c1c(O)n(-c2ccc(F)cc2)[nH]c1=O	87	n	n	n	n	n
CCCCn1c(SCC(N)=O)nc2sc3c(c2c1=O)CCC3	99	n	n	n	n	n
O=c1c2c(nc3c(-c4cccc5ccccc45)c[nH]n13)CCC2	n	n	n	n	n	n
O=C(CSc1nc(-c2ccco2)cc(C(F)(F)F)n1)Nc1ccccc1C(F)(F)F	75	n	n	n	n	n
CCN(CC)S(=O)(=O)c1ccc(Cl)c(NC(=O)COc2ccc(OC)cc2)c1	n	n	n	n	n	n
COc1ccc2nc(SCC(=O)NC(C)c3ccccc3)[nH]c2c1 (centres undefined)	n	n	n	n	n	n
CCN(CC)S(=O)(=O)c1ccc(C)c(NC(=O)CNc2cccc(S(=O)(=O)N3CCOCC3)c2)c1	n	n	n	n	n	n
COc1ccc(C)cc1NC(C)C(=O)NC(=O)NC1CCCCC1 (centres undefined)	n	n	n	n	n	n
Cc1ccc(C(=O)COC(=O)c2cc(Cl)nc3ccccc23)cc1	n	n	n	n	n	n
C=CCn1cc(/C=N/Nc2nc3ccccc3[nH]2)c2ccccc21	92	n	n	109	n	n
Cc1ccc(CN2C(=O)/C(=C\c3ccc(C(=O)NCc4cccnc4)cc3)Oc3ccccc32)cc1	108	n	n	99	n	x
Cc1ccc2c(c1)C1(OCCCO1)C(=O)N2	n	n	n	n	n	n
CC12CCC(C/C1=N\N=C1\NC(=O)/C(=C\c3cccc(Br)c3)S1)C2(C)C (centres undefined)	105	n	n	n	n	n
COc1ccc(N2CCOCC2)c(NC(=O)c2cc3ccccc3o2)c1	x	n	n	n	n	n
Cc1ccc(NC(=S)NNc2ncc(C(F)(F)F)cc2Cl)cc1	n	n	n	n	n	n
COc1ccc(NC(=O)CN(C)C(=O)c2cc(-c3cccs3)nn2-c2ccccc2)cc1	n	n	n	n	n	n
C/C(=N\Nc1cc(N2CCOCC2)nc(C)n1)c1cccc([N+](=O)[O-])c1	n	n	n	n	n	n
Cc1ccccc1CNc1ccc(C(CC(N)=O)NC(=O)c2ccc(Br)cc2)cc1[N+](=O)[O-] (centres undefined)	111	n	n	91	n	n
SMILES	CSC inhib	Mdm2 MdmX PPI	Jurkat NFkB inh	Beta cell apopt	697 NFkB inh	Gli-Sufu antag
CN(CC(=O)Nc1ncn[nH]1)S(=O)(=O)c1cc(Cl)ccc1Cl	n	n	n	n	n	n
COc1cc(-c2nc3cnccn3c2Nc2ccc(C(C)C)cc2)ccc1O	x	n	n	x	n	n
COc1ccc2sc(-c3ccccc3OC)c(-c3ccc(OCCN4CCOCC4)cc3)c2c1	x	n	x	x	n	n
CCC(=O)c1cn(CC(=O)Nc2cccc(C)c2C)c2ccccc12	n	n	n	n	n	73
O=c1oc2ccccc2cc1-c1cn2cccnc2n1	n	n	n	n	n	n
N#Cc1nc(-c2ccc(OCc3ccccc3Cl)cc2)oc1NCCCn1ccnc1	94	n	n	n	n	x
CCCCCCCC/C=C\CCCCCCCC(=O)NCCc1ccc(O)c(O)c1	100	n	n	u	n	57
COc1ccc(C)cc1Nc1n[n+](-c2ccccc2)c(-c2ccc(N(C)C)cc2)s1	n	n	n	99	n	61
Nc1ccc2cc3[nH]c4cc(N)ccc4c3nc2c1	x	x	x	x	x	n
O=C(NCc1ccccc1C(F)(F)F)c1cccc2c1C(=O)c1ccc(N3CCCCC3)cc1S2(=O)=O	x	n	n	n	n	n
Cc1cc(C)nc(NC(=O)c2ccc(COc3ccccc3Cl)cc2)c1	99	n	n	n	n	n
COc1cccc(-c2cc3nc(-c4ccccc4)cc(N4CCCC(O)C4)n3n2)c1 (centres undefined)	90	n	n	n	n	n
O=C1N=c2ccccc2=C1c1c(O)n(-c2cccc(F)c2)[nH]c1=O	83.1	x	x	n	x	n
O=C(CN1C(=O)C2CC=CCC2C1=O)Nc1ccc(S(=O)(=O)Nc2nccs2)cc1 (centres undefined)	n	n	n	n	n	n
CCOc1ccccc1N(CC(=O)NCCSc1ccccc1)S(C)(=O)=O	n	n	n	n	n	n
COc1cccc(CNc2ncnc3cc(OC)c(OC)cc23)c1	n	n	n	n	n	n
CC(C)N1CCc2c(sc(NC(=O)CCS(=O)(=O)c3ccccc3)c2C#N)C1	n	n	n	n	n	n
CCCOc1ccc(N)cc1N	n	n	n	99	n	n
Nc1nc(-c2ccccn2)nc(N)c1Cc1ccc(Cl)cc1Cl	n	n	n	96	n	n
Cc1ccc(NC(=O)c2cc(-c3ccc(C)c(C)c3O)n[nH]2)cc1C	n	n	n	n	n	n
COc1ccc(-c2cc([C@H]3[C@H]4C=CC[C@@H](C)[C@@H]4C(=O)N3Cc3ccccc3)ccc2F)cc1	77	n	n	n	n	n
Fc1c(F)c(-n2nnc3ccccc32)c(F)c(F)c1Cl	n	n	n	n	n	n
CN(C)S(=O)(=O)c1cccc(CSCc2cccc(S(=O)(=O)N(C)C)c2)c1	n	n	n	108	n	57
CC(=O)NC(=C(Cl)Cl)S(=O)(=O)c1ccccc1	n	n	n	n	n	n
CCOC(=O)N/N=C/c1ccc(N(CC)CC)cc1O	x	n	n	x	n	n
O=[N+]([O-])/C=C/c1cn(Cc2ccc(Cl)cc2)c2ccccc12	99	n	n	n	n	n
OC1CCN(c2cc(-c3ccccc3)nc3cc(-c4ccc(F)cc4)nn23)CC1	88	n	n	n	n	n
CC(=O)Nc1ccc(NC2=C/C(=N/S(=O)(=O)c3cccs3)c3ccccc3C2=O)cc1	n	n	n	101	n	n
C[C@@H](CN1C2=NC[C@H](Cc3ccccc3)N2C[C@H]1Cc1ccc(O)cc1)NC(=O)CCC1CCCCC1	n	n	n	n	n	n
